{
  "source": "PubChem BioAssay (NCI)",
  "note": "The panel holds about 83,000 compounds, 20% with a hit somewhere; the sample as a whole holds those more often.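 The endpoint reported here, percent growth, reads 100 for growth as untreated, 0 for no net growth and -100 for all cells dead.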 The source made the active and inactive calls.",
  "data": [
    {"system": "HT29 colon", "assay": "NCI-60 one-dose screen, 48 h (100 = growth as untreated, 0 = no growth, -100 = all killed)", "settings": "10 µM unless noted", "procedure": "Growth inhibition of the HT29 human tumor cell line is measured as a screen for anti-cancer activity. Cells are grown in 96 well plates and exposed to the test compound for 48 hours. Compounds are tested at a single concentration, which is 10^-5 M for most compounds. The reported endpoint is percent growth (GI% or GIPRCNT), where numbers from 0 - 100% represent growth inhibition, and numbers from -100% - 0 represent cell death. For example, a value of 40 represents 60% growth inhibition. A value of 0 means no net growth occurred over the course of the experiment. A value of -40 indicates 40% of cells at the beginning of the experiment died by the end of the experiment. A value of -100 means all cells are dead at the end of the experiment.\nNCI-60 Human Tumor Cell Lines Screen was performed using the standard one-dose NCI protocol, which is described in more detail at https://dtp.cancer.gov/discovery_development/nci-60/default.htm.\nCompounds with GIPRCNT values below 10 were considered active. Activity score was based on GIPRCNT using the following formula: […]\nScore is 0 for GIPRCNT values of 100 or above, 50 for GIPRCNT values of 0, and 100 for GIPRCNT values of -100.", "values": [
      {"compound": "COc1cccc(-c2nc3sccn3c2-c2ccnc(NCCNS(=O)(=O)c3c(Cl)cccc3Cl)c2)c1", "growth": "47.3% (inactive)"},
      {"compound": "N#Cc1c(N)nc2c(nnn2-c2cccc(Br)c2)c1N", "growth": "102% (inactive)"},
      {"compound": "COc1cc(/C=C/C(=O)c2cccc(-n3cc(-c4ccc(Cl)cc4)[nH]c3=O)c2)cc(OC)c1OC", "growth": "-12% (active)"},
      {"compound": "C=CCN1C(=O)[C@]2(SC1=S)[C@H](c1cccc(Cl)c1)CN(C)[C@]21C(=O)NC2C=CC(Cl)=C[C@H]21", "note": "(stereo not given in full)", "growth": "27.9% (inactive)"},
      {"compound": "COc1ccc(-c2cn(-c3cccc(C(=O)/C=C/c4cc(OC)c(OC)c(OC)c4)c3)c(=O)[nH]2)cc1", "growth": "-67.1% (active)"},
      {"compound": "CC1(C)C(=O)/C(=C\\c2cccnc2)C[C@]2(C)[C@H]3CC=C4[C@@H]5C[C@@](C)(C(=O)O)CC[C@]5(C)CC[C@@]4(C)[C@]3(C)CC[C@@H]12", "growth": "91.5% (inactive)"},
      {"compound": "CC[C@@H](C[C@H](CCO)c1ccccc1)c1cc2ccccc2o1", "growth": "82.7% (inactive)"},
      {"compound": "O=c1[nH]c(NCc2nnnn2-c2ccc(Br)cc2)nc2sc3c(c12)CCCC3", "growth": "95.5% (inactive)"},
      {"compound": "COc1c(C)cnc(CSc2nc(-c3ccc(C)cc3)cn2-c2ccc(Cl)cc2)c1C", "growth": "73.8% (inactive)"},
      {"compound": "O=C1Nc2ccccc2SC1C1SC(=S)N(Cc2ccccc2)C1=O", "note": "(stereo not given)", "growth": "12.9% (inactive)"},
      {"compound": "Cc1nc(Nc2cccc(NC(=O)Nc3ccc(Cl)cc3)c2)c2ccccc2n1", "growth": "80.8% (inactive)"},
      {"compound": "Cc1cc(C(c2ccccc2)c2ccccc2)ccc1NS(=O)(=O)c1ccccc1", "growth": "89.3% (inactive)"},
      {"compound": "CC(=O)Nc1nccs1", "growth": "101% (inactive)"},
      {"compound": "CCNCCNc1cc(-c2ccc(C(F)(F)F)cc2)c(C#N)c2nc3cc(Cl)c(Cl)cc3n12", "growth": "-85.5% (active)"},
      {"compound": "CCOC(=O)C1=C(C)NC(SCc2nnc(-c3ccc(Cl)cc3)o2)=NC1c1ccc(Cl)cc1Cl", "note": "(stereo not given)", "growth": "53.1% (inactive)"},
      {"compound": "c1ccc2c(c1)nc(-n1ccnc1)c1nc3ccccc3n12", "growth": "74% (inactive)"},
      {"compound": "Cc1ccc(/C=C(\\C#N)n2nnc3cc(Cl)c(Cl)cc32)cc1", "growth": "12.3% (inactive)"},
      {"compound": "C=C(C)C1CCC(=C)C2CCC3(C)OC12/C=C(/COC(C)=O)CCC3O", "note": "(stereo not given)", "growth": "140% (inactive)"},
      {"compound": "COc1ccc(-n2sc(=O)n(Cc3ccc(COC(=O)C(C)c4ccc(CC(C)C)cc4)cc3)c2=O)cc1", "note": "(stereo not given)", "growth": "22% (inactive)"},
      {"compound": "CCCCCCCCn1cc(C2=C(c3coc4ccc(OC)cc34)C(=O)NC2=O)c2ccccc21", "growth": "99.3% (inactive)"},
      {"compound": "Cn1nnnc1-c1ccc(N)cc1", "growth": "95% (inactive)"},
      {"compound": "O=C(/C=C/c1ccccc1)c1ccc2ccccc2c1", "growth": "54.7% (inactive)"},
      {"compound": "Nc1ccc2c(S(=O)(=O)O)ccc(S(=O)(=O)O)c2c1", "growth": "105% (inactive)"},
      {"compound": "NC(=O)c1c(NC(=O)c2ccccn2)sc2c1CCC(=O)C2", "growth": "68% (inactive)"},
      {"compound": "O=C(NC(=S)Nc1ccc(-c2nc3ccccc3[nH]2)cc1)c1ccc2ccccc2c1", "growth": "21.8% (inactive)"},
      {"compound": "Cc1c(C(=O)O[C@H]2[C@@H]3[C@H](C)CC[C@H]3[C@]3(C)O[C@@]2(C2CCCCC2)C[C@H]3OC(=O)CO)ccc2ccccc12", "growth": "-4.24% (active)"},
      {"compound": "COc1cccc(/C=C2\\COc3ccc(O)cc3C2=O)c1OC", "growth": "19.2% (inactive)"},
      {"compound": "COc1ccc(/C(C)=C(\\c2ccc(Cl)cc2)c2ccc(OCCN3CCCC3)cc2)cc1F", "growth": "-10.5% (active)"},
      {"compound": "CS(=O)(=O)c1ccc(-c2nc3cc(Cl)ccc3n2CC(=O)N/N=C/c2ccc(Cl)cc2)cc1", "growth": "36.2% (inactive)"},
      {"compound": "Cc1nc(Nc2ccc(NC(=S)Nc3ccccc3)cc2)nc2nc(SCc3ccccc3)[nH]c(=O)c12", "growth": "120% (inactive)"},
      {"compound": "COC(=O)/C(=C\\c1ccc(OC)cc1)C(=O)N1c2ccccc2Sc2ccccc21", "growth": "15.3% (inactive)"},
      {"compound": "COc1cc2nc(Nc3ccc(F)cc3)nc(N)c2cc1OC", "growth": "81% (inactive)"},
      {"compound": "O=C(NCCN1CCC(O)CC1)c1cc2c(o1)C(=O)c1ccccc1C2=O", "growth": "-5.34% (active)"},
      {"compound": "Cc1cc(=O)[nH]c(N/N=C/c2cc(Br)ccc2O)n1", "growth": "58.9% (inactive)"},
      {"compound": "Nc1nc(I)c2ncn(C3OC(CO)C(O)C3O)c2n1", "note": "(stereo not given)", "growth": "141% (inactive)"},
      {"compound": "O=c1[nH]nc(-c2ccc(Cl)cc2)cc1Cc1ccccc1", "growth": "108% (inactive)"},
      {"compound": "COc1ccc(-c2nnc(-c3ccc4c(c3)nc(-c3ccccc3)n4C3CCCCC3)o2)cc1", "growth": "34.9% (inactive)"},
      {"compound": "CCOc1cccnc1/C=N/NC(N)=S", "growth": "56.7% (inactive)"},
      {"compound": "COc1cc(CNC(=O)/C=C/C=C/c2ccc3c(c2)OCO3)ccc1OCc1cn(-c2ccc(Cl)c(Cl)c2)nn1", "growth": "5.61% (active)"},
      {"compound": "N#Cc1cccc(-c2nc3ccccn3c2NCCN2CCOCC2)c1", "growth": "92.8% (inactive)"}
    ]}
  ]
}
